Data on seven compounds can be found in PubChem BioAssay (Tox21).

The nature of assay [1]: Nuclear factor erythroid 2-related factor 2/antioxidant responsive element (Nrf2/ARE) small molecule agonists: luciferase reporter gene qHTS assay in human keratinocytes (AID 1919969; further: nearly all actives have a fitted effect of over 35% in size; further: potency means the concentration at half of the fitted maximal effect). (In a reporter assay the amount or activity of a reporter protein is the signal.)
The target of assay [2] is Gonadotropin-releasing hormone receptor (Homo sapiens) (UniProt P30968). Description: Human gonadotropin-releasing hormone receptor (GnRHR) small molecule agonists, calcium flux assay in GnRHR-HEK293 cells (AID 1920063). Further: nearly all actives have a fitted effect of over 35% in size. The procedure, abridged: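 Cells: HEK293 stably expressing human GnRHR. Steps: overnight (18 h) culture, 1 h calcium dye loading at 37 C, compound addition, kinetic fluorescence read at 480/540 nm. Each compound tested at 15 concentrations in triplicate.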
Chain of Gonadotropin-releasing hormone receptor (Homo sapiens) (P30968 whole entry, looked up): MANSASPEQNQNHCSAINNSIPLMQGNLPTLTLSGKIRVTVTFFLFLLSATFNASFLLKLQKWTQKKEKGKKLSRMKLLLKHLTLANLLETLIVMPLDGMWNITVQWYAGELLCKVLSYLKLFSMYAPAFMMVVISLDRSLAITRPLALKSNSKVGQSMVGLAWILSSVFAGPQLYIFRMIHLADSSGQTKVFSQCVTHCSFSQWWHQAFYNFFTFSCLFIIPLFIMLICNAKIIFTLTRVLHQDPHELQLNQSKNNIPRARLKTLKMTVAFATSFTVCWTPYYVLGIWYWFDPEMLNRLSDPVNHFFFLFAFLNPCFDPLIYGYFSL
A general note: Calcium flux is commonly read through the fluorescence of an indicator in the cells.

The target in assay [3] is KiSS-1 receptor (Homo sapiens) (UniProt Q969F8). The experiment in a line: Human kisspeptin (KISS1R) small molecule agonists, calcium flux assay in KISS1R-HEK293 cells (AID 1920064; active means well fitted activation curve with a large enough effect in the repeat runs). The procedure, abridged: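 Cells plated and incubated 18 h; dye added, 1 h at 37 C; compounds in DMSO pinned in; signal read at 480/540 nm every second for 3 min. Each compound tested at 15 concentrations in triplicate.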
Chain of KiSS-1 receptor (Homo sapiens) (Q969F8 whole entry, looked up): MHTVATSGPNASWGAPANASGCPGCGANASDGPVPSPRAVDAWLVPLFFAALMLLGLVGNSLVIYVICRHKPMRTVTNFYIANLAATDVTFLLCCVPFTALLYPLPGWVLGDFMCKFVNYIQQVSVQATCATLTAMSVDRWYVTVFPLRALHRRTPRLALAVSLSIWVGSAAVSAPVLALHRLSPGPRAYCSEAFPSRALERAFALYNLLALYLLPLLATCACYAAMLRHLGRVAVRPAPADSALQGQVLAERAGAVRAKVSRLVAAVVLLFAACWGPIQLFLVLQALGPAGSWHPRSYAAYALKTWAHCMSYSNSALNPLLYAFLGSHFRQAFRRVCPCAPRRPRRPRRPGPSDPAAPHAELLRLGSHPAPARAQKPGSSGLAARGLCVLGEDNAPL

Assay [4] is described as follows: G protein-coupled receptor (GPCR) small molecule agonists, calcium flux assay: HEK293 wild type cell line counter screen (AID 1920065). The procedure, abridged:
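Counter-screen of the Tox21 10K library for non-specific calcium release: dye-loaded cells received compounds in DMSO and were monitored by kinetic fluorescence (480/540 nm, 3 min). Fifteen concentrations, run in triplicate.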

Assay [5] is described as follows: p53 small molecule agonists, cell-based qHTS assay with human liver microsomes (AID 1963577). Further: potency means the concentration at half of the fitted maximal effect. The gist of the method:
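Cells carrying a p53-responsive bla reporter were rested 5 h (37 C, 5% CO2) before compound transfer. Human liver microsomes plus NADPH, 0.5 mg/mL final apiece, supplied metabolism during the 16 h 37 C exposure.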
Background: qHTS replaces the single test concentration by a dilution series.

A short description of assay [6]: p53 small molecule agonists, cell-based qHTS assay with human liver microsomes: qHTS cell viability counter screen (AID 1963579). Further: nearly all actives have a fitted effect of over 45% in size. The procedure, abridged: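 Seed p53RE-bla cells at 4,000 per well; incubate 5 h at 37 C; add compound, human liver microsomes and NADPH; incubate 16 h at 37 C; add CellTiter-Glo; after 30 min at room temperature, read luminescence.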
A short description of assay [7]: p53 small molecule agonists, cell-based qHTS assay with rat liver microsomes: qHTS cell viability counter screen (AID 1963580). Further: nearly all actives have a fitted effect of over 45% in size. The procedure, abridged: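 p53RE-bla HCT-116 cells (4,000/well) rested 5 h at 37 C, then given Tox21 compounds in DMSO with rat liver microsomes (0.5 mg/mL final) plus NADPH (0.5 mg/mL final) for 16 h at 37 C. Viability read by CellTiter-Glo luminescence after 30 min at room temperature.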

Assay [8] can be described thus: p53 small molecule agonists, cell-based qHTS assay: qHTS cell viability counter screen (AID 1963581). Further: nearly all actives have a fitted effect of over 45% in size. The gist of the method:
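Cells: HCT-116 with p53 response element-driven beta-lactamase. Treatment: 16 h, 37 C, compounds in DMSO. Read: CellTiter-Glo luminescence after 30 min RT.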

Assay [9] can be described thus: p53 small molecule agonists, cell-based qHTS assay (AID 1963582; active means well fitted activation curve with a large enough effect in the signal ratio in the repeat runs, not every such curve was filed as active; the % refers to the signal ratio; further: potency means the concentration at half of the fitted maximal effect). The procedure, abridged:
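Quantitative HTS in p53RE-bla cells: after a 5 h settling period, compounds delivered in DMSO were left on cells for 16 h at 37 C, and reporter induction was measured as fluorescence following 2 h substrate loading.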

Assay [10] addresses 5-hydroxytryptamine receptor 2A (Homo sapiens) (UniProt P28223). Description: 5-hydroxytryptamine receptor 2A (HTR2A) small molecule antagonists, cell-based qHTS assay (AID 1963586). Further: nearly all actives have a fitted effect of over 45% in size. The procedure, abridged:
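Antagonist-mode intracellular calcium assay: DOI (4 nM) added after 5 min compound pre-incubation at room temperature to dye-loaded HTR2A-CHO cells. Fluorescence followed for 3 min, sampled every second.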

Assay [11] shares this target. Description: 5-hydroxytryptamine receptor 2A (HTR2A) small molecule agonists, cell-based qHTS assay (AID 1963587). Further: nearly all actives have a fitted effect of over 30% in size. The gist of the method:
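HTR2A-CHO cells, plated 18 h at 37 C/5% CO2, dye-loaded 1 h at 37 C; compounds in DMSO added by pin tool (agonist mode). Intracellular calcium flux read as kinetic fluorescence on FDSS over 2 min at 1 s intervals.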

For assay [12], the target named is Muscarinic acetylcholine receptor M1 (Homo sapiens) (UniProt P11229). Description: Cholinergic receptor muscarinic 1 (CHRM1) small molecule antagonists, cell-based qHTS assay (AID 1963588). Further: nearly all actives have a fitted effect of over 40% in size. Further: potency means the concentration at half of the fitted maximal effect. The gist of the method:
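CHRM1-CHO calcium-flux assay, antagonist mode. Cells were seeded 18 h, dye-loaded 1 h at 37 C and given compound for 5 min at RT, then acetylcholine was added at 50nM. FDSS fluorescence was read 3 min; 15 concentrations, three runs.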

The nature of assay [13]: cAMP Responsive Elements (CRE) small molecule agonists, cell-based qHTS assay (AID 1963590). The gist of the method:
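Agonist mode qHTS in CRE-bla HEK 293T cells: compounds dosed from DMSO for 3 h at 37 C/5% CO2, followed by LiveBLAzer B/G FRET substrate for 2 h at room temperature.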

Assay [14] in a line: cAMP Responsive Elements (CRE) small molecule antagonists, cell-based qHTS assay (AID 1963591; active means well fitted inhibition curve with a large enough effect in the signal ratio in the repeat runs, not every such curve was filed as active; the % refers to the signal ratio). The procedure, abridged: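 Antagonist mode: test compounds are co-incubated with the adenylyl cyclase activator NKH477 (0.25 uM final) on CRE-bla HEK293T cells for 3 h at 37 °C, followed by LiveBLAzer substrate loading.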
Assay [15] addresses D(2) dopamine receptor (Homo sapiens) (UniProt P14416). Description: Dopamine D2 receptor (DRD2) small molecule agonists, cell-based qHTS assay (AID 1963594). Further: nearly all actives have a fitted effect of over 35% in size. The procedure, abridged:
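HEK293 cells stably expressing DRD2 were cultured 24 h at 37 C, then given Ro20-1724 (0.1 mM final) and compounds for 10 min at room temperature. NKH477 (200nM) was then added for 30 min. cAMP was read by HTRF.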

Assay [16] has the same target. Description: Dopamine D2 receptor (DRD2) small molecule antagonists, cell-based qHTS assay (AID 1963595; active means well fitted inhibition curve with a large enough effect in the signal ratio in the repeat runs, with a control signal flat; the % refers to the signal ratio). The procedure, abridged: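 Antagonist mode in DRD2-HEK293 cells: after compound addition with 0.1 mM Ro20-1724, cells received quinpirole (12 nM) and NKH477 (200 nM) for 30 min at room temperature; HTRF cAMP read after 1 h detection.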
Assay [17] in a line: p53 small molecule agonists, cell-based qHTS assay with rat liver microsomes (AID 1963578). The procedure, abridged:
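Fluorescence from a beta-lactamase reporter under a p53 response element was measured after cells had been incubated 16 h at 37 C with test compound and rat liver microsomes plus NADPH (0.5 mg/mL final each).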

Assay [18] concerns the target Muscarinic acetylcholine receptor M1 (Homo sapiens) (UniProt P11229). Description: Cholinergic receptor muscarinic 1 (CHRM1) small molecule agonists, cell-based qHTS assay (AID 1963589). Further: nearly all actives have a fitted effect of over 35% in size. The procedure, abridged:
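Agonist-mode qHTS in CHO cells stably carrying human muscarinic M1. Intracellular calcium is tracked by fluorescence every second after compound transfer; each compound runs at 15 concentrations in three independent runs.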

Assay [19] concerns the target Beta-2 adrenergic receptor (Homo sapiens) (UniProt P07550). Description: Adrenergic beta2 receptor (ADRB2) small molecule antagonists, cell-based qHTS assay (AID 1963592). Further: series mostly up to about 92 µM; nearly all actives have a fitted effect of over 50% in size. The gist of the method: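 Cells (CHO, stable ADRB2 overexpression) incubated 18-20hr at 37C; compounds added from DMSO; agonist mix (1nM isoproterenol, 100uM IBMX, 25uM Ro-20-1724) added; 0.5hr RT; d2-cAMP and anti-cAMP-cryptate added; 1hr RT; 665/615 nm read.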

Assay [20] has the same target. Description: Adrenergic beta2 receptor (ADRB2) small molecule agonists, cell-based qHTS assay (AID 1963593).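 Further: CHO cells stably overexpressing human ADRB2.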 The procedure, abridged:
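CHO cells stably over-expressing ADRB2 were plated overnight at 37C, then dosed with compounds plus a stimulation mix containing 100uM IBMX and 25uM Ro-20-1724 for 0.5hr at room temperature. cAMP was measured by HTRF competition, 1hr.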

Inconclusive results are not listed. Activity calls are given as the source filed them. Unless noted, the call rests on the fitted dose curve.

Chain of Muscarinic acetylcholine receptor M1 (Homo sapiens) (P11229 whole entry, looked up): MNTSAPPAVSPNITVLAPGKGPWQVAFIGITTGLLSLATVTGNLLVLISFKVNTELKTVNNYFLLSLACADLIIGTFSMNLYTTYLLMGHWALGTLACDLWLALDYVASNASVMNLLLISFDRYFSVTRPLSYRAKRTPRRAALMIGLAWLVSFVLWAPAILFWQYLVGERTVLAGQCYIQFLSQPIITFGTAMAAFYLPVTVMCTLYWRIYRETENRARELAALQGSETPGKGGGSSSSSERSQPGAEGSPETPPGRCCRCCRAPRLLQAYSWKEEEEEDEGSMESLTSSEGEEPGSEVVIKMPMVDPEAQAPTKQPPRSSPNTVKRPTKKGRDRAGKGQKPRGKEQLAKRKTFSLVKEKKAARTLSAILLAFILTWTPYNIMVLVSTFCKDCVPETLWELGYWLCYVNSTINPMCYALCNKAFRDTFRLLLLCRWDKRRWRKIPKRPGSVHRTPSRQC
Chain of Beta-2 adrenergic receptor (Homo sapiens) (P07550 whole entry, looked up): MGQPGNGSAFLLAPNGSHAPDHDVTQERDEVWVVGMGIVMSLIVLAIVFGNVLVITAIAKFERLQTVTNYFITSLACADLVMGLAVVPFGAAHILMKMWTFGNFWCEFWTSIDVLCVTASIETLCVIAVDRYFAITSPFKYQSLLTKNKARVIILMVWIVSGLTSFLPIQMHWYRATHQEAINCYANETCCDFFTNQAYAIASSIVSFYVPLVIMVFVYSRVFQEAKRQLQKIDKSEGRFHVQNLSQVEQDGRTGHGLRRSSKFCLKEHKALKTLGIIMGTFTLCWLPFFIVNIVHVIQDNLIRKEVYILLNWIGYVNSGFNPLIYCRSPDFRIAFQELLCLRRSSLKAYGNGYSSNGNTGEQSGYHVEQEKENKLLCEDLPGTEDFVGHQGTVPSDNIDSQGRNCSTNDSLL
Chain of D(2) dopamine receptor (Homo sapiens) (P14416 whole entry, looked up): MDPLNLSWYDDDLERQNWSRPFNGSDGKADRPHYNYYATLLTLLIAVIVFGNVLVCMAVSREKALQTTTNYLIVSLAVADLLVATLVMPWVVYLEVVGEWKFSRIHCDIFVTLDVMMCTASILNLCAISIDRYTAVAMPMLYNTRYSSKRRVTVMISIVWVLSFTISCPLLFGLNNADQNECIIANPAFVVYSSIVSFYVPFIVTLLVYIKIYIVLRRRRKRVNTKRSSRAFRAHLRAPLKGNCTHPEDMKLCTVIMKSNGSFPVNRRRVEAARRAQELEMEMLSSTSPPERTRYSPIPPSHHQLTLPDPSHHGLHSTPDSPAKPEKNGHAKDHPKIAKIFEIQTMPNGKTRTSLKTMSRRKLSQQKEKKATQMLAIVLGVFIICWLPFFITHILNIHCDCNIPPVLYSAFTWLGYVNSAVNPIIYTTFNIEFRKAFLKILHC
Chain of 5-hydroxytryptamine receptor 2A (Homo sapiens) (P28223 whole entry, looked up): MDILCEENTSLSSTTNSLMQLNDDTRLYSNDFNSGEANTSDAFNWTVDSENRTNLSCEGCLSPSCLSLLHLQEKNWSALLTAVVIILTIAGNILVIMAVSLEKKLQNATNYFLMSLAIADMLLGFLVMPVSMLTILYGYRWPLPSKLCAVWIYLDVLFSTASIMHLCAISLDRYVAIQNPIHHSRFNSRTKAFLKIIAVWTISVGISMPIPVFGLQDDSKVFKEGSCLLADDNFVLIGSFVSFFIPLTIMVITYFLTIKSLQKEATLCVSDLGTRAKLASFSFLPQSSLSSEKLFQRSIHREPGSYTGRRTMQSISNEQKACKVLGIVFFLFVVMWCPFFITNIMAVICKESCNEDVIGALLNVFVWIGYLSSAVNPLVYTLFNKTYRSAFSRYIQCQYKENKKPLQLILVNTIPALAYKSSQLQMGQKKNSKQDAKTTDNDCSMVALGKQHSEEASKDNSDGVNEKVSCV

For the compound `COP(=O)(OC)Oc1ccc([N+](=O)[O-])cc1`, the Potency result in assay [1], in assay [2], in [3], in assay [4], in assay [6] and in [7] was “inactive” throughout. Besides, the Potency entry in assay [8], in assay [9], in assay [10], in assay [11], in [12] and in assay [13] was “inactive” in each case. In addition, the Potency entry in assay [14], in assay [15] and in [16] was “inactive” in each case. In addition, the Potency in assay [5] was 3.24 µM (active).

As to `Cc1c(F)c(F)c(COC(=O)C2C(/C=C(\Cl)C(F)(F)F)C2(C)C)c(F)c1F` (stereo unspecified), the Potency in assay [1] is 30.6 µM (active). Also, the Potency entry in assay [2], in assay [3], in assay [4], in [17], in [6] and in assay [7] was “inactive” in each case. Also, the Potency result in [10], in [11], in assay [12], in [18], in [14] and in [19] was “inactive” in each case. For the same compound, the Potency result in [16] is “inactive”.

As to `COC(C)(C)CCC[C@H](C)C/C=C/C(C)=C/C(=O)OC(C)C`, the Potency in [1] is 61.1 µM (active). The Potency result in assay [2], in assay [3], in assay [4], in assay [17], in assay [6] and in [7] was “inactive” throughout. In addition, the Potency result in [8], in assay [10], in [11], in [12], in assay [18] and in assay [19] was “inactive” in each case. Moreover, the Potency entry in assay [20] and in assay [15] was “inactive” each time.

On to `OC(c1ccc(Cl)cc1)(c1ccc(Cl)cc1)c1cccnc1`, for which the Potency entry in assay [1], in [2], in assay [3], in [4], in assay [5] and in assay [17] was “inactive” throughout. The Potency entry in [6], in assay [11], in assay [18], in assay [13], in [14] and in [19] was “inactive” in each case. Further, the Potency result in assay [15] and in assay [16] was “inactive” each time. Further, the Potency in [12] is 16.8 µM (active).

Consider `O=[N+]([O-])c1c2ccccc2cc2ccccc12`, for which the Potency in [1] was 21.4 µM (active). Also, the Potency result in assay [2], in [3], in [4], in assay [17], in assay [6] and in [7] was “inactive” in each case. Further, the Potency result in assay [11], in assay [12], in assay [18] and in assay [15] was “inactive” in each case.

For `CC(=O)/C=C/c1ccc2c(c1)OCO2`, the Potency in assay [1] is 61.4 µM (active); in assay [9], 41 µM (active). The Potency entry in assay [2], in [3], in assay [4], in assay [5], in assay [6] and in assay [7] was “inactive” throughout. The Potency entry in assay [8], in assay [10], in [11], in [12], in assay [18] and in assay [15] was “inactive” each time.

Turning to `O=NN1CCNCC1`, the Potency in [1] is 76.1 µM (active). The Potency entry in assay [2], in assay [3], in [4], in assay [5], in [17] and in assay [7] was “inactive” in each case. Further, the Potency result in assay [8], in [9], in assay [11], in [12], in [18] and in assay [13] was “inactive” in each case. Moreover, the Potency entry in assay [14], in assay [19] and in assay [16] was “inactive” throughout.
